The campaign covered roughly 360,000 compounds. About 7,500 (2.1%) were called active. Entries that show only a call come without a potency. Roughly 8% stayed inconclusive and do not appear here. Calls follow the shape of the dose curve; as a rule, active = well fitted cell-killing curve with a large enough effect; inconclusive = small, poorly fitted or top-dose-only effect, or effect the other way, or another doubt; inactive = no such curve, though single readings can be large or run the other way. The sample as a whole holds a higher share of actives than the screen did.
test: qHTS for induction of synthetic lethality in tumor cells producing 2HG: qHTS for the HT-1080-IDH1KD cell line; details: HT-1080 IDH1 knockdown viability, ATP luminescence, 48 h; series mostly up to 46.1 µM
Outline: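 Cytotoxicity counter-line: IDH1KD HT-1080, 48 h, CellTiter-Glo. Curves classed by r2, magnitude and activity.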
Potency is read from the fitted curve at half-maximal effect.

Compound | Potency
COc1cc(C(O)c2nc(-c3cccc(C(=O)O)c3)cs2)ccc1F (stereo not given) | inactive
CCCC(=O)N1CCC1(C)C(=O)NCc1ccc(SC)cc1 (stereo not given) | inactive
COC(=O)[C@]12CCCCC=C1N(Cc1ccco1)C(=O)[C@H](CC(=O)NCCCCc1ccccc1)C2 | inactive
CC1(C(=O)NS(=O)(=O)c2ccccc2)CCN1C(=O)Cc1ccc(-c2ccccc2)cc1 (stereo not given) | inactive
Cc1cc(C)nc(SCc2ccccc2C#N)n1 | inactive
CCOC(=O)Cc1ncccc1C(=O)Nc1ccc(OC)cc1 | inactive
O=C1C(Cl)=C(Oc2ccccc2)C(=O)c2ccccc21 | 2.59 µM (active)
O[C@H]1CN(Cc2cccs2)[C@@H](c2ccc(Cl)cc2)C[C@@H]1n1cc(C2CC2)nn1 | inactive
Cc1ccc(N(Cc2cc(=O)[nH]c3ccccc23)C(=O)CCl)cc1 | 20.6 µM (active)
O=C(Nc1ccccc1Cl)/C(Cl)=C(\Cl)S(=O)c1ccccc1 (stereo not given) | 6.51 µM (active)
CCOc1ccc(NC(=O)c2ccccc2NS(C)(=O)=O)cc1 | inactive
COc1ccc(CCNC(=O)/C(C#N)=C2\N=C(NC(=O)c3cccs3)c3ccccc32)cc1 | inactive
CN(C)CCOc1ccc(Cl)cc1C(C)(C)C | inactive
O=C(/C=C/c1cn(-c2ccccc2)nc1-c1ccc2c(c1)OCCO2)NCCCN1CCOCC1 | 20.6 µM (active)
COc1cccc(CN2CCC(C(=O)NC(c3ccc4c(c3)OCO4)c3ccccn3)CC2)c1 (stereo not given) | inactive
COc1ccc(OC)c(C(O)c2ncc(-c3cccc(C(F)(F)F)c3)[nH]2)c1 (stereo not given) | inactive
c1ccc2c(NC3C4CC5CC(C4)CC3C5)nc(N3CCOCC3)nc2c1 (stereo not given) | 18.4 µM (active)
Cc1cccc(C)c1-n1nnnc1C1(C)CCC(=O)N1CCOc1ccccc1 (stereo not given) | inactive

Compound | Potency
O=C(CCl)Nc1cccc(CP(=O)(c2ccccc2)c2ccccc2)c1 | 5.17 µM (active)
Cc1ccc(N(Cc2cc3ccccc3[nH]c2=O)C(=O)c2cccs2)cc1 | inactive
CCNC(=S)Nc1ccc(OC(F)(F)F)cc1 | inactive
COc1ccc(Cn2c(=O)oc3ccccc32)cc1 | inactive
Cc1ccc(CS(=O)(=O)c2ncc(Cl)c(C(=O)Nc3nnc(C)s3)n2)cc1 | 20.6 µM (active)
O=C(CC[C@H]1O[C@@H](n2ccc(=O)[nH]c2=O)[C@H](O)[C@@H]1O)N[C@H](Cc1ccccc1)C(=O)NCc1ccco1 | inactive
CC(C)CC1C(=O)N(Cc2cn(Cc3ccco3)nn2)CCS(=O)(=O)N1Cc1ccc(-c2ccc(Cl)c(Cl)c2)cc1 (stereo not given) | 18.4 µM (active)
CC1(Oc2ccc(Cl)cc2)CCN(Cc2csc3ccccc23)C1 (stereo not given) | inactive
O=C(N/N=C/c1ccc(Cl)cc1)c1nc2ccc([N+](=O)[O-])cc2c(=O)[nH]1 | inactive
C[C@@H]1CN([C@H](C)CO)C(=O)CCCn2cc(nn2)CO[C@H]1CN(C)S(=O)(=O)c1ccc(Oc2ccccc2)nc1 | inactive
C#CCNC(=O)C[C@@H]1C[C@@]2(C(=O)OCC)CCCC=C2N(Cc2ccco2)C1=O | inactive
FC(F)(F)c1ccccc1Cc1c(-c2ccccc2)nc2c3ccccc3ccn12 | inactive
CC(=O)Nc1cccc(-c2ccnc3c2CC(C)(C(=O)NCc2ccccc2)O3)c1 (stereo not given) | 0.651 µM (active)
Cc1noc(C)c1C(=O)N1CCC1(C)C(=O)NS(=O)(=O)c1ccc(C#N)cc1 (stereo not given) | inactive
O=C(COC(=O)CCc1c[nH]c(=O)[nH]1)Nc1ccccc1Cl | inactive
CCOC(=O)C1=C(C)N=c2s/c(=C\C(=O)OC)c(=O)n2C1c1ccc(OC)cc1 (stereo not given) | inactive
CC1CC(NC(=S)N(C)C)CC(C)(C)C1 (stereo not given) | inactive

Source: PubChem BioAssay AID686971 (National Center for Advancing Translational Sciences (NCATS), 2013)
